SMILES strings stand for the structures.

This note sets out measurements from PMC7826789 (International Journal of Molecular Sciences, 2021).

Test systems include STK33; STK35; STK36; STK39; SYK; SgK110; TAOK1; TAOK2; TAOK3; TBK1; TEC; TESK1; TGFBR1; TGFBR2; TIE1; TLK1; TLK2; TNIK.
Details in all cases: Compound Concentration (nM):1000
In the next assay the test system is T1, TAK1.
T1 construct: gene MAP3K7

A further assay has as its system T2, TIE2.
T2 construct: gene TEK
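Also: KINOMEscan scanMAX binding as percent activity remaining versus control; lower means stronger binding.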

Turning to `COc1cc(C=NNc2ncnc3c2cnn3-c2ccccc2)ccc1O` [GW513184X], the “Percent Control” value was 100% in the assay with STK33; 80% in the assay on STK35; 82% in the assay with STK36; 100% in the assay on STK39; 38% in the assay with SYK; 100% with SgK110. For the same compound, the “Percent Control” value is 59% in the assay on TAK1; 100% with TAOK1; 100% in the assay on TAOK2; 95% in the assay with TAOK3; 95% with TBK1; 90% with TEC. Moreover, the “Percent Control” value was 100% in the assay on TESK1; 79% in the assay on TGFBR1; 100% with TGFBR2; 74% in the assay with TIE1; 65% with TIE2; 100% in the assay with TLK1. For the same compound, the “Percent Control” value in the assay with TLK2 was found to be 100%; in the assay on TNIK it was 84%.

As to `NS(=O)(=O)c1ccc(N/N=C2\C(=O)Nc3ccc(C(=O)NCCc4c[nH]cn4)cc32)cc1` [GW300660X], the “Percent Control” value in the assay with STK33 is 67%; in the assay with STK35, 100%; in the assay with STK36, 100%; with STK39, 100%; with SYK it was 100%; with SgK110 it was 100%. The “Percent Control” value in the assay on TAK1 is 18%; in the assay with TAOK1, 75%; in the assay on TAOK2 it was 93%; in the assay on TAOK3, 86%; in the assay with TBK1, 72%; with TEC it was 100%. In addition, the “Percent Control” value with TESK1, with TGFBR1, in the assay with TGFBR2, with TIE1, in the assay with TIE2 and with TLK1 was 100% throughout. In addition, the “Percent Control” value in the assay on TLK2 and with TNIK was 100% in each case.

Regarding `COc1cc2ncn(-c3cc(O[C@H](C)c4ccccc4Cl)c(C(N)=O)s3)c2cc1OC` [GSK237701A], the “Percent Control” value was 100% with STK33; 90% in the assay with STK35; 98% in the assay on STK36; 94% in the assay with STK39; 78% in the assay with SYK; 100% with SgK110. Moreover, the “Percent Control” value in the assay on TAK1 is 78%; with TAOK1, 54%; in the assay with TAOK2 it was 79%; in the assay on TAOK3 it was 71%; in the assay on TBK1, 80%; with TEC, 100%. The “Percent Control” value was 100% in the assay on TESK1; 72% in the assay on TGFBR1; 100% with TGFBR2; 13% in the assay with TIE1; 97% with TIE2; 96% in the assay with TLK1. Besides, the entries for the “Percent Control” value with TLK2 and in the assay on TNIK were 98% and 99%, respectively.

As to `CN1CCN(C(=O)c2ccc(NC(=O)Nc3ccc(N(C)c4ccnc(Nc5ccc(CS(C)(=O)=O)cc5)n4)cc3)cc2)CC1.Cl` [GW830263A], the “Percent Control” value in the assay on STK33 is 92%; in the assay with STK35 it was 71%; with STK36, 37%; with STK39, 79%; in the assay on SYK it was 34%; with SgK110, 89%. Moreover, the “Percent Control” value was 25% in the assay with TAK1; 71% with TAOK1; 76% in the assay on TAOK2; 83% in the assay on TAOK3; 55% in the assay with TBK1; 100% in the assay with TEC. Besides, the “Percent Control” value was 100% in the assay on TESK1; 88% in the assay on TGFBR1; 26% in the assay with TGFBR2; 8.3% with TIE1; 41% in the assay on TIE2; 86% in the assay with TLK1. The “Percent Control” value with TLK2 is on record as 100%; with TNIK it was 23%.

With `COc1ccc2c(-c3ccnc(Nc4cccc(OC(F)(F)F)c4)n3)cnn2n1` [GW810372X], the “Percent Control” value in the assay on STK33 is 90%; in the assay with STK35, 100%; in the assay on STK36, 100%; with STK39, 86%; in the assay on SYK it was 83%; with SgK110, 100%. The “Percent Control” value with TAK1 was 95%; in the assay with TAOK1, 73%; in the assay with TAOK2, 98%; in the assay on TAOK3 it was 100%; in the assay with TBK1 it was 80%; in the assay with TEC, 100%. The “Percent Control” value with TESK1 is 70%; with TGFBR1 it was 100%; with TGFBR2, 52%; with TIE1, 100%; in the assay with TIE2 it was 100%; in the assay with TLK1 it was 100%. For the same compound, the figures for the “Percent Control” value with TLK2 and in the assay with TNIK were 84% and 100%, respectively.

With `Nc1ncnc2occ(-c3ccc(NC(=O)Nc4cc(C(F)(F)F)ccc4F)cc3)c12` [GW770249X], the “Percent Control” value in the assay with STK33 is 11%; in the assay on STK35 it was 95%; in the assay with STK36, 100%; in the assay on STK39 it was 100%; with SYK, 38%; in the assay on SgK110, 100%. Further, the “Percent Control” value in the assay with TAK1 was 3.2%; in the assay with TAOK1 it was 75%; in the assay with TAOK2, 67%; in the assay on TAOK3 it was 74%; with TBK1, 100%; in the assay on TEC it was 100%. Besides, the “Percent Control” value was 100% in the assay on TESK1; 100% with TGFBR1; 100% in the assay on TGFBR2; 2.6% with TIE1; 3.8% in the assay with TIE2; 100% in the assay on TLK1. Besides, the “Percent Control” value in the assay with TLK2 is listed as 100%; in the assay on TNIK, 59%.

With `COc1cccc(-n2ncc3c(N/N=C/c4ccncc4)ncnc32)c1` [GW784752X], the “Percent Control” value in the assay with STK33 was 100%; in the assay on STK35, 100%; in the assay with STK36, 96%; in the assay with STK39, 100%; with SYK, 79%; in the assay on SgK110, 100%. Also, the “Percent Control” value in the assay on TAK1 was 97%; with TAOK1 it was 39%; in the assay with TAOK2, 97%; with TAOK3 it was 91%; in the assay with TBK1, 100%; with TEC, 100%. For the same compound, the “Percent Control” value was 85% in the assay with TESK1; 36% in the assay on TGFBR1; 100% in the assay with TGFBR2; 100% with TIE1; 100% with TIE2; 89% with TLK1. Moreover, the “Percent Control” value is given as 93% in the assay with TLK2 and 97% with TNIK.

Take `COc1ccc2cc(-c3c(-c4ccncc4)nc(-c4ccc(S(C)(=O)=O)cc4C)n3C)ccc2c1` [SB-633825]: the “Percent Control” value in the assay on STK33 was 89%; with STK35 it was 57%; in the assay on STK36, 82%; with STK39, 66%; in the assay on SYK, 78%; with SgK110 it was 85%. Further, the “Percent Control” value with TAK1 was 80%; in the assay with TAOK1, 84%; in the assay with TAOK2, 77%; with TAOK3 it was 74%; in the assay with TBK1, 65%; in the assay with TEC, 66%. Besides, the “Percent Control” value is 91% with TESK1; 9.7% in the assay on TGFBR1; 86% in the assay with TGFBR2; 3.8% in the assay on TIE1; 2.4% in the assay with TIE2; 94% with TLK1. In addition, the “Percent Control” value in the assay on TLK2 was determined as 100%; in the assay on TNIK it was 54%.

Turning to `CCS(=O)(=O)c1ccc(OC)c(Nc2ncc(-c3cccc(OC)c3)o2)c1` [GW580509X], the “Percent Control” value in the assay on STK33 is 100%; with STK35 it was 100%; with STK36 it was 100%; with STK39 it was 100%; with SYK, 96%; in the assay with SgK110, 100%. The “Percent Control” value in the assay on TAK1 is 81%; with TAOK1 it was 100%; in the assay on TAOK2, 100%; in the assay on TAOK3 it was 100%; with TBK1, 100%; in the assay on TEC it was 100%. Also, the “Percent Control” value in the assay with TESK1 was 100%; in the assay on TGFBR1 it was 81%; in the assay with TGFBR2 it was 46%; with TIE1, 49%; with TIE2, 100%; with TLK1, 100%. Also, the “Percent Control” value in the assay on TLK2 is given as 99%; in the assay on TNIK, 75%.

Regarding `O=C(Nc1n[nH]c2nc(-c3ccc(O)cc3)c(Br)cc12)C1CC1` [SB-725317], the “Percent Control” value was 96% with STK33; 100% in the assay on STK35; 100% with STK36; 99% with STK39; 100% in the assay with SYK; 100% in the assay on SgK110. The “Percent Control” value in the assay on TAK1 is 95%; in the assay with TAOK1, 1%; in the assay on TAOK2, 2.6%; in the assay with TAOK3 it was 2.6%; in the assay on TBK1, 86%; in the assay with TEC it was 100%. Also, the “Percent Control” value in the assay on TESK1, in the assay with TGFBR1, in the assay with TGFBR2, in the assay on TIE1, in the assay with TIE2 and in the assay with TLK1 was 100% each time. In addition, the “Percent Control” value with TLK2 was found to be 100%; in the assay with TNIK, 72%.
